Results published in PubChem BioAssay AID1159580 (chemical genetic matrix, 2015).
Among all 5,500 compounds or so, about 2,000 (36%) were called active. Inconclusive results (about 18%) are left out. Rule as the data show it: active = normalized growth mostly below about 0.91 (no sharp cut-off); inconclusive = no clear call, values can overlap the other calls; inactive = mostly above about 0.92. Some of the results follow.

Experiment: chemical genetic growth profiling, strain panel (AID 1159580);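 also: tested at 20 µM; growth read once vehicle control cultures reached saturation at 30 °C; 1 = growth at the plate median or of vehicle wells; lower values mean less growth of the strain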
Details: growth OD

Measured: normalized growth

N#CC(O[C@@H]1O[C@H](CO[C@@H]2O[C@H](CO)[C@@H](O)[C@H](O)[C@H]2O)[C@@H](O)[C@H](O)[C@H]1O)c1ccccc1 (some centres not stated)
inactive: S. cerevisiae deletion strains, locus YJR043C, strain POL32, active compounds read low 1.01 | S. cerevisiae deletion strains, locus YJR066W, strain TOR1, active compounds read low 0.921 | S. cerevisiae deletion strains, locus YJR075W, strain HOC1, active compounds read low 0.999 | S. cerevisiae deletion strains, locus YKL009W, strain mrt4, active compounds read low 0.99 | S. cerevisiae deletion strains, locus YKL068W, active compounds read low 0.991 | S. cerevisiae deletion strains, locus YKL085W, strain MDH1 (second series), active compounds read low 0.987 | S. cerevisiae deletion strains, locus YKL085W, strain MDH1, active compounds read low 0.987 | S. cerevisiae deletion strains, locus YKL160W, strain elf1, active compounds read low 0.983 | S. cerevisiae deletion strains, locus YKR001C, strain vps1, active compounds read low 0.988 | S. cerevisiae deletion strains, locus YKR026C, strain gcn3, active compounds read low 0.977 | S. cerevisiae deletion strains, locus YKR091W, strain srl3, active compounds read low 0.979 | S. cerevisiae deletion strains, locus YLL001W, strain dnm1, active compounds read low 0.984 | S. cerevisiae deletion strains, locus YLL026W, active compounds read low 0.981 | S. cerevisiae deletion strains, locus YLL041C, strain sdh2, active compounds read low 0.991 | S. cerevisiae deletion strains, locus YLR027C, strain aat2, active compounds read low 0.987 | S. cerevisiae deletion strains, locus YLR039C, strain RIC1, active compounds read low 1.01 | S. cerevisiae deletion strains, locus YLR058C, strain SHM2, active compounds read low 1.01 | S. cerevisiae deletion strains, locus YLR102C, strain apc9, active compounds read low 0.983 | S. cerevisiae deletion strains, locus YLR113W, strain HOG1, active compounds read low 1.03 | S. cerevisiae deletion strains, locus YLR221C, strain rsa3, active compounds read low 0.976 | S. cerevisiae deletion strains, locus YLR258W, strain gsy2, active compounds read low 0.982 | S. cerevisiae deletion strains, locus YLR262C, strain YPT6 (second series), active compounds read low 0.991 | S. cerevisiae deletion strains, locus YLR262C, strain YPT6, active compounds read low 1.04 | S. cerevisiae deletion strains, locus YLR268W, strain sec22, active compounds read low 0.972 | S. cerevisiae deletion strains, locus YLR320W, strain mms22, active compounds read low 0.968 | S. cerevisiae deletion strains, locus YLR330W, strain CHS5, active compounds read low 1.01 | S. cerevisiae deletion strains, locus YLR342W, strain FKS1 (second series), active compounds read low 1.03 | S. cerevisiae deletion strains, locus YLR342W, strain FKS1, active compounds read low 0.967 | S. cerevisiae deletion strains, locus YLR357W, strain rsc2, active compounds read low 0.948 | S. cerevisiae deletion strains, locus YLR370C, strain arc18, active compounds read low 0.991 | S. cerevisiae deletion strains, locus YLR371W, strain rom2, active compounds read low 1.01 | S. cerevisiae deletion strains, locus YLR384C, strain iki3, active compounds read low 0.96 | S. cerevisiae deletion strains, locus YLR418C, strain cdc73, active compounds read low 1.02 | S. cerevisiae deletion strains, locus YML016C, strain PPZ1, active compounds read low 0.986 | S. cerevisiae deletion strains, locus YML032C, strain rad52, active compounds read low 1.01 | S. cerevisiae deletion strains, locus YML120C, strain ndi1, active compounds read low 0.991 | S. cerevisiae deletion strains, locus YML124C, strain tub3, active compounds read low 0.999 | S. cerevisiae deletion strains, locus YMR058W, strain fet3, active compounds read low 0.989 | S. cerevisiae deletion strains, locus YMR078C, strain ctf18, active compounds read low 1 | S. cerevisiae deletion strains, locus YMR125W, strain sto1, active compounds read low 0.965 | S. cerevisiae deletion strains, locus YMR129W, active compounds read low 0.985 | S. cerevisiae deletion strains, locus YMR205C, strain PFK2, active compounds read low 0.985 | S. cerevisiae deletion strains, locus YMR223W, strain ubp8, active compounds read low 1.01 | S. cerevisiae deletion strains, locus YMR231W, strain pep5, active compounds read low 0.964 | S. cerevisiae deletion strains, locus YMR307W, strain GAS1, active compounds read low 1.01 | S. cerevisiae deletion strains, locus YNL067W, strain RPL9B, active compounds read low 1.03 | S. cerevisiae deletion strains, locus YNL071W, strain lat1, active compounds read low 0.98 | S. cerevisiae deletion strains, locus YNL183C, strain NPR1, active compounds read low 0.976 | S. cerevisiae deletion strains, locus YNL209W, strain ssb2, active compounds read low 0.984 | S. cerevisiae deletion strains, locus YNL233W, strain BNI4, active compounds read low 1.04 | S. cerevisiae deletion strains, locus YNL248C, strain rpa49, active compounds read low 0.983 | S. cerevisiae deletion strains, locus YNL250W, strain rad50, active compounds read low 0.969 | S. cerevisiae deletion strains, locus YNL271C, strain bni1, active compounds read low 0.986 | S. cerevisiae deletion strains, locus YNL298W, strain CLA4, active compounds read low 0.996 | S. cerevisiae deletion strains, locus YNL307C, strain MCK1, active compounds read low 0.991 | S. cerevisiae deletion strains, locus YNL322C, strain KRE1 (second series), active compounds read low 0.977 | S. cerevisiae deletion strains, locus YNR049C, strain mso1, active compounds read low 0.984 | S. cerevisiae deletion strains, locus YNR052C, strain pop2, active compounds read low 0.989 | S. cerevisiae deletion strains, locus YOL006C, strain TOP1, active compounds read low 1.05 | S. cerevisiae deletion strains, locus YOL012C, strain htz1 1.19 | S. cerevisiae deletion strains, locus YOL147C, strain pex11, active compounds read low 0.989 | S. cerevisiae deletion strains, locus YOR001W, strain rrp6, active compounds read low 0.946 | S. cerevisiae deletion strains, locus YOR061W, strain CKA2, active compounds read low 0.993 | S. cerevisiae deletion strains, locus YOR069W, strain VPS5, active compounds read low 0.993 | S. cerevisiae deletion strains, locus YOR070C, strain gyp1, active compounds read low 0.967 | S. cerevisiae deletion strains, locus YOR080W, strain dia2, active compounds read low 0.966 | S. cerevisiae deletion strains, locus YOR083W, strain WHI5, active compounds read low 0.976 | S. cerevisiae deletion strains, locus YOR106W, strain vam3, active compounds read low 0.989 | S. cerevisiae deletion strains, locus YOR136W, strain idh2, active compounds read low 0.994 | S. cerevisiae deletion strains, locus YOR144C, strain elg1, active compounds read low 0.99 | S. cerevisiae deletion strains, locus YOR184W, strain ser1, active compounds read low 1.04 | S. cerevisiae deletion strains, locus YOR231W, strain MKK1, active compounds read low 0.974 | S. cerevisiae deletion strains, locus YOR265W, strain rbl2, active compounds read low 0.981 | S. cerevisiae deletion strains, locus YOR270C, strain vph1, active compounds read low 0.98 | S. cerevisiae deletion strains, locus YOR290C, strain snf2, active compounds read low 0.988 | S. cerevisiae deletion strains, locus YOR316C, strain cot1, active compounds read low 0.985 | S. cerevisiae deletion strains, locus YPL051W, strain arl3, active compounds read low 0.98 | S. cerevisiae deletion strains, locus YPL078C, strain atp4, active compounds read low 0.984 | S. cerevisiae deletion strains, locus YPL106C, strain sse1, active compounds read low 0.972 | S. cerevisiae deletion strains, locus YPL240C, strain hsp82, active compounds read low 0.985 | S. cerevisiae deletion strains, locus YPL256C, strain CLN2, active compounds read low 0.969 | S. cerevisiae deletion strains, locus YPR119W, strain clb2, active compounds read low 1.01 | S. cerevisiae deletion strains, locus YPR141C, strain kar3, active compounds read low 0.981 | S. cerevisiae deletion strains, locus YPR163C, strain tif3, active compounds read low 0.992 | S. cerevisiae deletion strains, locus YPR167C, strain met16, active compounds read low 0.973 | S. cerevisiae deletion strains, strain wtn01, active compounds read low 0.984 | S. cerevisiae strains, strain wild type, active compounds read low 1.02
